# Shown are actives, neighbours in structure and some others; about 1.2% of the full set was active somewhere.
# gsp agonist: qHTS for Agonist of gsp, the Etiologic Mutation Responsible for Fibrous Dysplasia/McCune-Albright Syndrome: qHTS; 340,000 tested, 0.13% active; gsp mutant cells, cAMP HTRF, 30 min; Potency, µM (doses to about 76.9 µM), actives largely listed as activators; active = well fitted activation curve with a large enough effect; inconclusive = small, poorly fitted or top-dose-only effect, or another doubt; inactive = no such curve, though single readings can be large or run the other way; cell line not stated here;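 note: phosphodiesterase inhibitor Ro 20-1724 added with compounds to block cAMP breakdown; nearly all actives have a fitted effect of over 60% in size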
#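 Cells stably selected in G418 were plated at 2000/well, grown 16-24 hr, then given compounds in DMSO with the PDE inhibitor […] (300 uM solution added) for 30 min at 37C; cAMP was read by HTRF.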
# gsp antagonist: qHTS for Antagonists of gsp, the Etiologic Mutation Responsible for Fibrous Dysplasia/McCune-Albright Syndrome: qHTS; gsp-mutant cells, cAMP HTRF, 30 min; Potency, µM (top dose mostly 76.9 µM), hits mostly inhibitors; 340,000 tested, 0.4% active; AID 624288, 2012; calls by dose curve; cell line not stated here;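 note: intracellular cAMP measured with PDE inhibitor Ro 20-1724 present during compound exposure; nearly all actives have a fitted effect of over 65% in size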
#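 HTRF cAMP measurement after 30 min RT detection following 30 min, 37C compound treatment alongside […] (added as 300 uM solution) in G418-selected cells seeded at 2000/well and grown 16–24 h.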
# Akt phos inh: HTS Assay for Inhibitors of Akt Phophorylation: Primary Screen. Neuro2A IGF-stimulated pAkt S473 HTRF, 20 min; stronger effect = lower value. activity change, % for hits at 50 µM. 360,000 tested, 0.32% active. AID 651550, 2012; in the data active = activity change below about -80%; inconclusive = mostly about -51% to -80%
#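 Neuro2A cells (4,500/well, DMEM with 0.5% FBS) were treated with compound at a single 50 µM final concentration, stimulated with 6 nM IGF for 20 min at 37 °C, and lysed. Phospho-Akt Ser473 was read by HTRF as 665/615 ratio ×10^4.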
# RXFP1 antagonist: qHTS Assay for Antagonists of the Relaxin Receptor RXFP1. HEK293-RXFP1, relaxin-stimulated cAMP HTRF, 30 min; stronger effect = lower value. 350,000 tested, 0.59% active. Relaxin receptor 1 (Homo sapiens), Q9HBX9. activity change, negative = inhibition, % at 57.5 µM;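 active = activity change of -60% or lower, but not beyond a set lower limit; inconclusive = change between -60% and -40%, or beyond the set limit; inactive = change above -40%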
# Target sequence (Q9HBX9 whole entry, looked up): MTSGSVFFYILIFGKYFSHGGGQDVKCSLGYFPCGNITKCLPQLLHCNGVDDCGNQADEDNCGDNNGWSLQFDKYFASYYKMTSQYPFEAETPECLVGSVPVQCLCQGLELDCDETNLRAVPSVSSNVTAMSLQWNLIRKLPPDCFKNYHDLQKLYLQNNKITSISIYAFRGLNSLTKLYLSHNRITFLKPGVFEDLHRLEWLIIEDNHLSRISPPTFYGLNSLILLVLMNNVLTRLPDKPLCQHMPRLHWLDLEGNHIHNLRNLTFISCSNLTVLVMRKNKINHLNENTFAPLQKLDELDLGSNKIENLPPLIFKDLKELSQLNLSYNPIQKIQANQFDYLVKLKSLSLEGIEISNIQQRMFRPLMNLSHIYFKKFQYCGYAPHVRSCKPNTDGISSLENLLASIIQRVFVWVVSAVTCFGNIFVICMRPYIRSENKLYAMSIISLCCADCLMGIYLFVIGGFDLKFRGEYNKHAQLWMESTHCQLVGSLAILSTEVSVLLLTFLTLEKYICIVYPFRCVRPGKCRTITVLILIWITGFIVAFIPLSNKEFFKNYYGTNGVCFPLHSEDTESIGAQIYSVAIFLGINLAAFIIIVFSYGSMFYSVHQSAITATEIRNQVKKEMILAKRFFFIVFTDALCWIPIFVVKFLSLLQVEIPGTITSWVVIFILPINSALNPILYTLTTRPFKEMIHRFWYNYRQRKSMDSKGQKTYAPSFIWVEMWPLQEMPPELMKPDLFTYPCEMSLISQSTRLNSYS
# RXFP1 ag: qHTS Assay for Agonists of the Relaxin Receptor RXFP1 | Relaxin receptor 1 (Homo sapiens), Q9HBX9 | HEK293T-RXFP1 cAMP TR-FRET, 30 min; response scale: percent of porcine relaxin response, buffer zero | Potency, µM (series often up to 57.5 µM), most hits filed as activators | 370,000 tested, 0.3% active; active = well fitted activation curve with a large enough effect; inconclusive = small, poorly fitted or top-dose-only effect; note: nearly all actives have a fitted effect of over 60% in size
#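 HEK293T cells stably expressing RXFP1 were pretreated with the PDE4 inhibitor Ro 20174, exposed to compounds for 30 min at 37C, lysed, and cAMP was read by TR-FRET. Data normalized to buffer (basal) and 29 nM porcine relaxin (100%).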
# Numbers stand for hits; n = inactive; u = inconclusive; x = no result given; [ ] = dose if it differs, or a comment.
SMILES,gsp agonist,gsp antagonist,Akt phos inh,RXFP1 antagonist,RXFP1 ag
O=C(O)c1ccc(Nc2nc3c(s2)CCCC3)cc1,10µM,n,n,n,n
COc1cc(-n2c(C)nc3cc(C(=O)N4CCOCC4)ccc32)cc(OC)c1OC,n,n[15.4 µM],-114%,n,n
C/C=C(\C)C(=O)OC1[C@H](OC(C)=O)C2(CO)C(CC1(C)C)C1=CCC3C4(C)CCC(O[C@@H]5O[C@H](C(=O)O)[C@@H](O[C@@H]6O[C@H](CO)[C@@H](O)[C@H](O)[C@H]6O)[C@H](O)[C@H]5O[C@H]5O[C@H](CO)[C@@H](O)[C@H](O)[C@H]5O)[C@](C)(CO)C4CCC3(C)[C@]1(C)C[C@H]2O (some centres undefined),x,u,n,x,x
C#CCOc1ccccc1/C=N/NC(=O)c1ccccc1OCc1ccccc1,n,13µM,n,n,n
CC(=O)NC(O)C(=O)c1ccccc1 (centres undefined),n,n,-109%,n,n
NC(=O)COc1ccc(NC(=O)OCc2ccccc2)cc1,n,n,-107%,n,n
C=CC(=O)Nc1cc2c(Nc3ccc(F)c(Cl)c3)ncnc2cc1OCCCN1CCOCC1,x,x,x,n,x
CN(C)CCNc1ccc2nnn3c4ccc(O)cc4c(=O)c1c23,u,n,n,n,x
COC(=O)CNc1n[nH]c(=S)[nH]c1=O,u,u,n,n,u
Cc1cc(-c2ccccc2)nc(N/N=C/c2ccc(O)cc2)n1,n[15.4 µM],n,n,-77,n
Cc1[nH]c2ccc(C(=O)N3CCN(c4ccccc4F)CC3)cc2c1C,x,x,x,n,n
Cc1ccccc1OCC(=O)NNC(=O)C1CCN(c2ncnc3sc(C)c(C)c23)CC1,n,35.5µM,n,-67.8,n
O=C(NC(=S)Nc1cnc2ccccc2c1)c1ccccc1,u,n,n,n,n
COc1cc(NC(=O)c2ccccc2[N+](=O)[O-])ccc1NC(=O)c1cc2ccccc2o1,n,22µM,n,n,x
CCOC(=O)c1cccc(NC(=O)c2cnc3ccccc3n2)c1,n,n,-95.7%,n,n
Cc1nc(-c2ccc(S(=O)(=O)N(C)Cc3ccccc3)cc2)co1,x,x,x,x,n
CC1(C)O[C@@H]2C[C@H]3[C@@H]4CCC5=CC(=O)C=C[C@]5(C)[C@@H]4[C@@H](O)C[C@]3(C)[C@]2(C(=O)CO)O1,x,x,x,n,x
Cc1ccc(C)c(NC(=O)CSc2nc3nc(-c4cccs4)cc(C(F)(F)F)c3c(=O)[nH]2)c1,20µM,n,n,n,u
CCO[C@@H]1OC(C(=O)NCc2ccccc2)=C[C@H](C2CCCCC2)[C@H]1CCCO,n,11µM,n,x,n
Cc1cccc(C(=O)Nc2ccc3nc(SCC(=O)N4CCCC4)sc3c2)c1,x,x,x,-66,n
COC(=O)c1cc2c(=O)c3ccccc3oc2nc1/C=C/N(C)C,n[15.4 µM],35µM,n,n,n
Cc1cc(NC(=O)CSc2ncn(-c3ccccc3)n2)no1,n,n[15.4 µM],-112%,n,n
O=C1COc2ccc(S(=O)(=O)N3CCN(c4ccccc4)CC3)cc2N1,n,n,n,n,n
CC(=O)Nc1ccc(Br)c2ccccc12,28µM,n,n,n,28µM
Cc1cccc(C)c1NC(=O)c1cc(S(N)(=O)=O)c(Cl)cc1O,x,x,x,n,x
SMILES,gsp agonist,gsp antagonist,Akt phos inh,RXFP1 antagonist,RXFP1 ag
CC(C)c1ccc(Nc2ncnc3onc(-c4ccc(F)cc4)c23)cc1,x,x,x,n,n
O=C(Nc1ccc(Cl)c(Cl)c1)Nc1nnc(-c2ccncc2)s1,n[15.4 µM],n,n,n,n
CC(=O)c1ccc(N2CCN(c3ccccc3O)CC2)c([N+](=O)[O-])c1,n[15.4 µM],32µM,n,n,n
CCOC(=O)c1cc(-c2ccccc2)n(-c2cccc(C(=O)N(C)c3ccc(C)cc3)c2)c1C,x,x,x,-63,n
O=C(O)CCSc1ccc2ccccc2n1,u,n,n,n,18µM
Cc1ccc(S(=O)(=O)N2CCN(C(=O)CSc3nc4ccccc4c(=O)[nH]3)CC2)cc1,n,n,-95%,n,u
CC(NC(=O)c1ccc(F)cc1)c1nc2ccccc2[nH]1 (centres undefined),x,x,x,x,n
CN(NC(=O)Nc1ccc(Cl)cc1)c1c(Cl)c(Cl)nn1C,n,n,n,n,n
